The nature of test [1]: NCI Yeast Anticancer Drug Screen. Data for the rad50 strain (AID 155).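 Note: 0% = growth of vehicle-only cultures of the same strain.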 Particulars: S. cerevisiae rad50 strain growth inhibition, active compounds read high. The gist of the method:
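Relative growth inhibition (compound vs vehicle) was measured in yeast with a defined repair-gene alteration.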

The nature of test [2]: NCI Yeast Anticancer Drug Screen. Data for the mec2-1 strain (AID 157). Particulars: S. cerevisiae mec2-1 strain, active compounds read high. The method, boiled down:
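Each compound was tested on mec2-1 yeast, a strain altered in DNA damage repair or cell cycle control. Growth inhibition is reported relative to vehicle.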

Test [3] can be described thus: NCI Yeast Anticancer Drug Screen. Data for the sgs1 mgt1 strain (AID 161).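 Note: 0% = growth of cultures given vehicle only.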 Particulars: S. cerevisiae sgs1 mgt1 strain, active compounds read high. The gist of the method:
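Inhibition of yeast growth, normalised to vehicle-treated controls, is reported for a strain bearing genetic alterations in DNA damage repair.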

Test [4] in a line: NCI Yeast Anticancer Drug Screen. Data for the cln2 rad14 strain (AID 165).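 Note: 0% = growth equal to vehicle treated cultures.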 Particulars: S. cerevisiae cln2 rad14 strain, active compounds read high. The method, boiled down: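 Test compounds were added to cln2 rad14 yeast cultures; inhibition of growth was then determined by comparison with vehicle treatment.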
Test [5] in a line: NCI Yeast Anticancer Drug Screen. Data for the bub3 strain (AID 167). Particulars: S. cerevisiae bub3 mutant strain, active compounds read high. The gist of the method:
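Screening used yeast with an engineered genetic alteration affecting cell cycle control. Compound-exposed cultures were compared with vehicle cultures, and reduced growth was taken as inhibition.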

Test [6] can be described thus: NCI Yeast Anticancer Drug Screen. Data for the mlh1 rad18 strain (AID 175). Particulars: S. cerevisiae mlh1 rad18 strain growth inhibition, active compounds read high. The gist of the method: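 Inhibition values reflect reduced growth of mutant yeast versus vehicle-treated controls following compound exposure; the mutations affect DNA damage repair.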
Setting [7] is: at 5.0 µM (retest, dose inferred, filed as 0.5).
Setting [8] is: at 50.0 µM (retest, dose inferred, filed as 5.0).

About 79,000 compounds went through this panel and 15% of them were active in at least one assay; those are over-represented in the sample as a whole. Unmarked numbers belong to inactive results. Calls of active or inactive are those of the source. Cut-off read from the data, not from the text of the source: active = growth inhibition above about 70%; inactive = the rest.

The values that follow come from PubChem BioAssay (NCI).

Take `C/C(=N\NC(=S)N1CCN(c2cnccn2)CC1)c1ccccn1`: the growth inhibition in test [1] (setting [7]) is 24%; in test [1] (setting [8]), 98% (active); in test [1] (at 50.0 µM), 91.4% (active); in test [2] (setting [7]) it was 23%; in test [2] (setting [8]), 99% (active); in test [2] (at 50.0 µM), 89.9% (active). Further, the growth inhibition in test [3] (setting [7]) was 19%; in test [3] (setting [8]), 99% (active); in test [3] (at 50.0 µM), 86.1% (active); in test [4] (setting [7]), 10%; in test [4] (setting [8]) it was 99% (active); in test [4] (at 50.0 µM), 88.2% (active). Moreover, the growth inhibition was 30% in test [5] (setting [7]); 99% (active) in test [5] (setting [8]); 85.3% (active) in test [5] (at 50.0 µM); 28% in test [6] (setting [7]); 99% (active) in test [6] (setting [8]); 91.7% (active) in test [6] (at 50.0 µM).
Consider `Clc1cc(Cl)c(OCCOCCI)c(Cl)c1`, for which the growth inhibition in test [1] (setting [7]) is 0%; in test [1] (setting [8]), 13%; in test [1] (at 50.0 µM), 28.1%; in test [2] (setting [7]) it was 2%; in test [2] (setting [8]), 12%; in test [2] (at 50.0 µM), 9.15%. Moreover, the growth inhibition in test [3] (setting [7]) was 1%; in test [3] (setting [8]), 11%; in test [3] (at 50.0 µM), 16.1%; in test [4] (setting [7]), 1%; in test [4] (setting [8]), -25%; in test [4] (at 50.0 µM), 14.4%. Also, the growth inhibition in test [5] (setting [7]) is 10%; in test [5] (setting [8]), 42%; in test [5] (at 50.0 µM), 48%; in test [6] (setting [7]), -3%; in test [6] (setting [8]), 5%; in test [6] (at 50.0 µM), 34%.
For the compound `CSC(=S)N/N=C\C(C)=N/N=C(N)N`, the growth inhibition in test [1] (setting [7]) is 14%; in test [1] (setting [8]), 92% (active); in test [1] (at 50.0 µM), 94% (active); in test [2] (setting [7]), 16%; in test [2] (setting [8]) it was 93% (active); in test [2] (at 50.0 µM) it was 74.5% (active). Also, the growth inhibition is 53% in test [3] (setting [7]); 92% (active) in test [3] (setting [8]); 85.4% (active) in test [3] (at 50.0 µM); -14% in test [4] (setting [7]); 89% (active) in test [4] (setting [8]); 18.9% in test [4] (at 50.0 µM). For the same compound, the growth inhibition is -4% in test [5] (setting [7]); 92% (active) in test [5] (setting [8]); 86.4% (active) in test [5] (at 50.0 µM); 30% in test [6] (setting [7]); 90% (active) in test [6] (setting [8]); 93.7% (active) in test [6] (at 50.0 µM).
As for `CN=S(=O)(OCCCCCCCCCOS(=O)(=NC)c1ccc(C)cc1)c1ccc(C)cc1` (stereo not drawn), the growth inhibition in test [1] (setting [7]) is 17%; in test [1] (setting [8]), 12%; in test [1] (at 50.0 µM), 42.5%; in test [2] (setting [7]), 14%; in test [2] (setting [8]) it was 6%; in test [2] (at 50.0 µM), 70% (active). The growth inhibition in test [3] (setting [7]) was 16%; in test [3] (setting [8]), 15%; in test [3] (at 50.0 µM), 19.7%; in test [4] (setting [7]), 29%; in test [4] (setting [8]), -1%; in test [4] (at 50.0 µM), -5.85%. The growth inhibition is 20% in test [5] (setting [7]); 20% in test [5] (setting [8]); -35.3% in test [5] (at 50.0 µM); 18% in test [6] (setting [7]); 11% in test [6] (setting [8]); -80.8% in test [6] (at 50.0 µM).
Take `CC(C)CCOC(=O)Nc1cccc(Cl)c1`: the growth inhibition in test [1] (setting [7]) was 2%; in test [1] (setting [8]) it was 76% (active); in test [1] (at 50.0 µM) it was 62.1%; in test [2] (setting [7]), -4%; in test [2] (setting [8]) it was 11%; in test [2] (at 50.0 µM), 12.8%. For the same compound, the growth inhibition in test [3] (setting [7]) was 0%; in test [3] (setting [8]) it was 36%; in test [3] (at 50.0 µM) it was 66.2%; in test [4] (setting [7]), 1%; in test [4] (setting [8]), -8%; in test [4] (at 50.0 µM), 13.2%. Moreover, the growth inhibition is 47% in test [5] (setting [7]); 17% in test [5] (setting [8]); -0.75% in test [5] (at 50.0 µM); 4% in test [6] (setting [7]); 33% in test [6] (setting [8]); 44% in test [6] (at 50.0 µM).
Take `CC(C)C1(C)C(C#N)(C#N)C1(C#N)C#N`: the growth inhibition in test [1] (setting [7]) was -94%; in test [1] (setting [8]) it was 94% (active); in test [1] (at 50.0 µM), 79.8% (active); in test [2] (setting [7]), -35%; in test [2] (setting [8]), 92% (active); in test [2] (at 50.0 µM) it was 91.5% (active). Further, the growth inhibition was -46% in test [3] (setting [7]); 90% (active) in test [3] (setting [8]); 95.5% (active) in test [3] (at 50.0 µM); -46% in test [4] (setting [7]); 22% in test [4] (setting [8]); 48.4% in test [4] (at 50.0 µM). Also, the growth inhibition in test [5] (setting [7]) is -39%; in test [5] (setting [8]) it was 91% (active); in test [5] (at 50.0 µM), 92% (active); in test [6] (setting [7]), -77%; in test [6] (setting [8]), 94% (active); in test [6] (at 50.0 µM), 95.8% (active).
